Source: PubChem (National Center for Advancing Translational Sciences (NCATS))
DRD3 agonist = D3 dopamine receptor (human) agonism; P35462; D3R DiscoveRx beta-arrestin cells, luminescence, 90 min; max activation, %; 410,000 compounds, 0.58% hits; AID 652048; in the data active = max activation above about 30%; note: 0% is about no effect
Target sequence (P35462 whole entry, looked up): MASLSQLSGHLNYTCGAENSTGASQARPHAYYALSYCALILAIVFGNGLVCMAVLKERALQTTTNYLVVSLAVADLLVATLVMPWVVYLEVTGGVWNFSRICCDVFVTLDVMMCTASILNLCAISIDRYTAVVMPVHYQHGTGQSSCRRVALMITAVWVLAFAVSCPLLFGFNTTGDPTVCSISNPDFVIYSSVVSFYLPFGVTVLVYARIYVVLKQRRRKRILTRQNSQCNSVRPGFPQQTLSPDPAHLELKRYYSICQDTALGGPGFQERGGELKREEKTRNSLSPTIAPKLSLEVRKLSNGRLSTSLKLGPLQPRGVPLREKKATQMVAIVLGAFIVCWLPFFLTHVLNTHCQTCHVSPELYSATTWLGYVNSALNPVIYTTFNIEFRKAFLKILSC
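Agonist mode: compounds and dopamine controls were applied to plated cells for 90 min at 37 degrees C after an overnight attachment at 1500 cells/well. Luminescent read-out followed 30 - 60 minutes at room temperature with DiscoveRx detection reagent.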
PTHR1 agonist = agonists of human PTHR1 parathyroid hormone receptor; Q03431; HEK293 GP2 PTHR1 cells, GloSensor cAMP luminescence, 1 h; Potency, µM (top dose mostly 115 µM), without a hit: top-dose activation, usual class: activators; 410,000 compounds, 0.075% hits; note: potency is the fitted concentration of half-maximal effect; nearly all actives have a fitted effect of over 55% in size
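HEK-293-derived GP2 cells expressing PTHR1 and a GloSensor cAMP reporter, 3,000/well, plated overnight, given luciferin plus IBMX (each 0.5 mM as added) for 1 h at 37 °C, then compound for 1 h at 37 °C. Luminescence was read after 15 min at room temperature.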
B2AR arrestin = beta2AR (human) beta-arrestin recruitment activity. P07550. beta-arrestin recruitment to beta2AR, cell-based reporter. Potency, µM (doses to about 46.1 µM), without a hit: at the top dose activation, usual class: activators. 330,000 compounds, 0.02% hits;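 note: potency is the fitted concentration of half-maximal effect; 0% = DMSO controls and full agonism = EC100 isoproterenol or metaproterenol; nearly all actives have a fitted effect of over 65% in size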
RGS4 inh = human RGS4 inhibition. Transcreener GDP fluorescence polarization, RGS4-accelerated GTP hydrolysis. Potency, µM (highest dose often 114 µM), without a hit: top-dose activity change, negative = inhibition, most hits filed as inhibitors. 390,000 compounds, 0.039% hits; note: potency is the fitted concentration of half-maximal effect; % is set by controls: 0 for no effect and ±100 for the full control effect; nearly all actives have a fitted effect of over 75% in size
Target sequence (P49798 whole entry, looked up): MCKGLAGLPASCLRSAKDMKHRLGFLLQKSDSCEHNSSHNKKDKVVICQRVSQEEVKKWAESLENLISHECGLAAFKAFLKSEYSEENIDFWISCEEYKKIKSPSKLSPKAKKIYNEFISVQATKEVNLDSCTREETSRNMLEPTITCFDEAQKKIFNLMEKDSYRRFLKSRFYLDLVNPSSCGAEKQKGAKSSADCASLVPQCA
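MLSMR compounds (23 nl, pin-transferred) preincubated 10 min at room temperature with a 500nM (2x) first reagent, then RGS4 at 900nM (2x) plus Transcreener GDP mix added; fluorescence polarization (620/688 nm) read before and after 90 min at 30 °C.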
DRD3 antagonist = antagonists of human D3 dopamine receptor | P35462 | D3R cells, DiscoveRx beta-arrestin luminescence, antagonist mode; active compounds read low | max response, negative = inhibition, % | 360,000 compounds, 2.5% hits | AID 652054; in the data active = max response below about -50%; inconclusive = no clear call, values can overlap the other calls; note: % is set by controls: 0 for no effect and ±100 for the full control effect
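Cells plated overnight at 1500 cells/well, then exposed to library compounds with dopamine controls for 90 minutes at 37 degrees C. DiscoveRx reagent added for 30–60 minutes at room temperature; luminescence read, quantitative HTS format.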
BRCA1 expr up = BRCA1 expression activation | 380,000 compounds, 1.1% hits | MCF7-BRCA1-FFLuc reporter, luminescence, 48 h; response scale: scaled: vehicle 0%, 10 µM genistein 100% | Potency, µM (series often up to 46.1 µM), inactives show at the top dose activation, usual class: activators | AID 624202; note: potency is the fitted concentration of half-maximal effect; nearly all actives have a fitted effect of over 80% in size
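MCF7-BRCA1-FFLuc, 2000 cells/well; 2 h attach, 37 °C/5% CO2; compound 48 h; luciferase substrate 15 min; luminescence end-point. Norm. to genistein 10 microM max activation and DMSO; concentration-response curves fitted.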
* = called active by the depositor; i = inactive; ? = inconclusive; / = no result shown; [ ] = remark or other dose. Hits are enriched below; roughly 3.7% of the tested compounds scored in any of these assays. Unless noted, calls come from the whole dose curve; as a rule, active = well fitted curve in the direction sought with a large enough effect; inconclusive = small, poorly fitted or top-dose-only effect, or another doubt; inactive = no such curve, though single readings can be large; an effect the other way counts as inactive or inconclusive.

SMILES | DRD3 agonist | PTHR1 agonist | B2AR arrestin | RGS4 inh | DRD3 antagonist | BRCA1 expr up
COc1ccc(CCCN2CCC(CN3C(=S)NC[C@@H]3Cc3ccccc3)CC2)cc1OC | -57 | i | / | 15% | -55* | -5%
Cc1ccc([C@@H]2CC=C(C(=O)O)[C@H](c3ccc(F)cc3)N2S(=O)(=O)c2ccc(C)cc2)cc1 | -21 | -2% | 0% | -3% | -83* | 4%
O=C(NCCCN1CCCC1=O)c1ccc([N+](=O)[O-])s1 | 7 | i | 0% | -12% | 9 | -27%
COc1ccc(CC(=O)N/N=C/C=C/c2ccc3c(c2)OCO3)cc1OC | 4 | i | -1% | -12% | 3 | -16%
O=C(Oc1cccc2cccnc12)c1ccc2c(c1)OCCO2 | -4 | i | ? | 5% | -84* | 0%
CC1Oc2cc3oc4c(O)c5c(cc4c(=O)c3c(O)c2C1(C)C)C=CC(C)(C)O5 (stereo unspecified) | 44* | i | / | -10% | 42 | ?
O=C(CSc1ccc(-c2cccs2)nn1)c1cccs1 | -13 | -10% | 0% | -16% | -6 | 11µM*
CC(C)C[C@@H]1COc2cc(N3CCC[C@H]3CO)ccc2S(=O)(=O)N1 | 6 | i | / | / | 13 | 3%
CCCCCn1cnc2c(sc3nc4c(cc32)CSC(C)(C)C4)c1=O | 2 | -79% | -1% | -15% | 57 | 2.2µM*
O=C(Nc1ccc(-n2ccc(C(F)(F)F)n2)cc1)c1cccs1 | -7 | -17% | 0% | 13% | -15 | 6.3µM*
O=C(CN1C(=O)COc2ccccc21)NCCCN1CCN(Cc2ccccc2)CC1 | -24 | -5%[57.5 µM] | 0% | 7% | ? | -1%
O=C(COC(=O)c1ccccc1[N+](=O)[O-])c1ccc2c(c1)OCO2 | -4 | -38% | -1% | 21% | 17 | ?
CC(=O)N1CCN(C(=O)c2cc(S(=O)(=O)N(C)c3ccc(F)cc3)ccc2Cl)CC1 | 9 | i | 0% | 16% | -10 | 4%
Cn1c2ccccc2c(=O)c2ccc(C#Cc3ccc(N)cc3)cc21 | 7 | -22% | -1% | -22% | 103 | 49%
C=C(C)C(=O)OCC(O)COc1ccc(C(C)(C)c2ccc(OCC(O)COC(=O)C(=C)C)cc2)cc1 (stereo unspecified) | 71* | -57% | 0% | -14% | 66 | -23%
CCOC(=O)C1(C)/C(=N/Nc2ccccc2OC)C(=O)C(=O)N1c1ccccc1 (stereo unspecified) | 3 | -1% | 0% | -52% | -16 | -3%
CC(=O)Nc1ccc(NC(=O)c2ccccc2-n2cnnn2)cc1 | -4 | i | 0% | -2% | 7 | -11%
COc1ccc(NC(=O)CC2C(=O)N(c3ccc(F)cc3)C(=O)N2Cc2ccco2)cc1 (stereo unspecified) | 7 | i | / | 3% | / | /
S=C(NCc1ccc(Cl)cc1)NC1CCN(Cc2ccccc2)CC1 | -16 | -16% | 0% | 4% | -66* | -39%
CNc1oc(Cc2ccccc2)nc1S(=O)(=O)c1ccccc1 | 4 | -5%[57.5 µM] | 0% | -52%[11.4 µM] | -89* | -18%
c1ccc(-c2nn3c(Cn4nnc5ccccc54)nnc3s2)nc1 | -5 | -2%[57.5 µM] | 0% | -31% | -9 | -41%
CCCc1nc2c(=O)n(C)c(=O)nc-2n(C)n1 | -11 | -28% | 0% | -40% | -61* | -87%
COc1ccccc1OCC(=O)Nc1sc2c(c1C(N)=O)CCC2 | 0 | -30% | 0% | -12% | -12 | 5µM*
CCCCn1nnnc1C(c1cc2ccccc2o1)N(CCC#N)Cc1ccccc1 (stereo unspecified) | -12 | 8% | / | / | -53* | -7%
Cn1c(O)c(C2=c3ccccc3=NC2=O)sc1=Nc1ccc(Cl)cc1 | -1 | -15% | -1% | -22% | -63* | 7%
SMILES | DRD3 agonist | PTHR1 agonist | B2AR arrestin | RGS4 inh | DRD3 antagonist | BRCA1 expr up
O=C(CN1C(=O)COc2ccccc21)NCCN1CCC(Cc2ccccc2)CC1 | -29 | i | 0% | -4% | -57* | -15%
O=C(Oc1cccc2cccnc12)c1ccco1 | -13 | i | 0% | 5% | ? | -23%
CC(C)Oc1ccc(C(=O)NC2CCN(Cc3ccccc3)CC2)cc1 | -5 | -1% | 0% | 13% | 12 | -37%
Cc1cccc(NC(=O)CN2C(=O)COc3ccc(S(=O)(=O)N4CCC(C)CC4)cc32)c1C | 7 | i | / | 22% | / | /
O=C(Nc1ccc(Cl)cc1)C1Cc2c(-c3ccccc3Oc3ccccc3)ccnc2O1 (stereo unspecified) | 3 | -4% | / | / | 34 | -7%
COc1ccc(-c2noc(-c3ccoc3C)n2)cc1OC | 13 | i | 0% | -16% | 33 | 4.5µM*
COc1ccc2oc3cc(Cl)ccc3c(=O)c2c1 | 4 | -7% | / | / | 4 | -7%
CC(=O)c1ccc(OCc2cc(C(=O)N(C)C3CCOC3)no2)cc1 (stereo unspecified) | 3 | ? | 0% | 0% | 1 | 13µM*
O=C(CCSCc1cnn(-c2ccccc2)c1-n1cccc1)NCc1ccc(Cl)cc1 | 4 | -90% | / | -3% | / | /
COc1cc([N+](=O)[O-])cc(/C=N/NC(=O)C(C)Nc2cccc3ccccc23)c1O (stereo unspecified) | -26 | i | 0% | -5% | -84* | -70%
Cc1c(C(=O)Nc2ccc(F)cc2)oc2ccc(S(=O)(=O)N3CC(C)CC(C)C3)cc12 (stereo unspecified) | -4 | -55%[57.5 µM] | -1% | 4% | -62* | -61%
CCc1nnc(NC(=O)c2ccc(COc3ccccc3)o2)s1 | -7 | -4%[57.5 µM] | -1% | 7% | 21 | 1%
O=C(Oc1ccc(-c2cnc3ccccc3n2)cc1)c1cccc([N+](=O)[O-])c1 | -5 | -19%[57.5 µM] | 0% | -14% | -8 | 3.2µM*
COc1ccc(C2NC(=O)c3ccccc3O2)cc1 (stereo unspecified) | -3 | i | 0% | -11% | -10 | -4%
COc1cccc2c1Oc1ncccc1N(C(=O)Nc1ccc(F)c(Cl)c1)C2 | -4 | -83% | / | -24% | / | /
CCNC(=O)[C@@H]1CCCN1C(=O)[C@H](CCCN=C(N)N)NC(=O)[C@H](CC(C)C)NC(=O)[C@@H](Cc1c[nH]c2ccccc12)NC(=O)[C@H](Cc1ccc(O)cc1)NC(=O)[C@H](CO)NC(=O)[C@H](Cc1c[nH]c2ccccc12)NC(=O)[C@H](Cc1cnc[nH]1)NC(=O)[C@@H]1CCC(=O)N1 | -16 | / | / | / | / | /
Cc1ccc(NC(=O)Cc2cccs2)cc1Cl | 3 | -9% | -1% | -24% | 19 | 11µM*
CCOC(=O)C1CCN(Cc2ccccc2C(F)(F)F)CC1 | -23 | i | -2% | -11% | -12 | 3%
CCOc1ccc(N2CC(NC(=O)C3CC3)CC2=O)cc1 (stereo unspecified) | 6 | -19% | / | 20% | / | /
